PubChem BioAssay (EPA / NIEHS)
Activity calls are given as the source filed them. How the source made its calls: active means hit-call score of the fitted dose curve at least 0.9, where 1 is the maximum; inactive means score below 0.9.

Key:
[1] = BSK_hDFCGF_SRB: Viability Assessment in the BioMAP Diversity Plus: hDFCGF Assay (AID 2283061); details: primary human foreskin fibroblasts;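 further: cells exposed to compound for 24 h before the read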
Summary of the method: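 Viability was read as total protein: after 10% TCA fixation, wells were stained with 0.1% sulforhodamine B and read at 560 nm. Primary human foreskin fibroblasts were dosed for 24 h, with bidirectional fitting versus DMSO.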

[2] = read-out: TIMP metallopeptidase inhibitor 1 (TIMP1), TIMP1 (gene 7076); assay: BSK_hDFCGF_TIMP1: BioMAP Diversity Plus: hDFCGF Assay for TIMP metallopeptidase inhibitor 1 (TIMP1) Biomarker Activity (AID 2283062); details: primary human foreskin fibroblasts; actives raise or lower the signal
Summary of the method: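 TIMP-1 measured by ELISA 24 h after chemical dosing of primary human skin fibroblasts, with gain or loss fitted relative to DMSO. Parallel SRB staining (560 nm) monitored overt cytotoxicity.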

[3] = read-out: Monokine induced gamma interferon (MIG), CXCL9 (gene 4283); assay: BSK_hDFCGF_MIG: BioMAP Diversity Plus: hDFCGF Assay for Monokine induced gamma interferon (MIG) Biomarker Activity (AID 2283063); details: primary human foreskin fibroblasts; actives raise or lower the signal
Summary of the method: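 Human primary foreskin fibroblasts in the hDFCGF system, exposed to test chemical for 24 h; MIG measured by ELISA. Bidirectional curve fitting against DMSO negative control as activity baseline.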

[4] = read-out: Matrix Metallopeptidase 1 (MMP1), MMP1 (gene 4312); assay: BSK_hDFCGF_MMP1: BioMAP Diversity Plus: hDFCGF Assay for Matrix Metallopeptidase 1 (MMP1) Biomarker Activity (AID 2283064); details: primary human foreskin fibroblasts; actives raise or lower the signal
Summary of the method: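 ELISA read-out of MMP1 from human foreskin fibroblasts (primary skin cells), 24 h post-dose. Gain or loss of signal was fitted bidirectionally versus DMSO negative control; cytotoxicity was checked by SRB in parallel cultures.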

[5] = read-out: Vascular cell adhesion molecule 1 (VCAM1), VCAM1 (gene 7412); assay: BSK_hDFCGF_VCAM1: BioMAP Diversity Plus: hDFCGF Assay for Vascular cell adhesion molecule 1 (VCAM1) Biomarker Activity (AID 2283065); details: primary human foreskin fibroblasts; actives raise or lower the signal
Summary of the method: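 ELISA readout of VCAM-1 on human dermal fibroblast primary cultures, 24 h after chemical exposure. Gain or loss of signal fitted in both directions against DMSO baseline.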

[6] = read-out: Plasminogen activator inhibitor-1 (PAI1), SERPINE1 (gene 5054); assay: BSK_hDFCGF_PAI1: BioMAP Diversity Plus: hDFCGF Assay for Plasminogen activator inhibitor-1 (PAI1) Biomarker Activity (AID 2283066); details: primary human foreskin fibroblasts; actives raise or lower the signal
Summary of the method: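 Human skin fibroblast cultures receive chemical for 24 h before PAI-1 is measured by ELISA; signal changes are fitted bidirectionally against DMSO-treated wells.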

[7] = read-out: Intercellular Adhesion Molecule 1 (ICAM1), ICAM1 (gene 3383); assay: BSK_KF3CT_ICAM1: BioMAP Diversity Plus: KF3CT Assay for Intercellular Adhesion Molecule 1 (ICAM1) Biomarker Activity (AID 2283067); details: primary human keratinocytes with fibroblasts; actives raise or lower the signal
Summary of the method: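 Cell-surface ICAM-1 was measured by ELISA 24 h after dosing primary human skin keratinocytes co-cultured with fibroblasts. Parallel SRB staining tracked overt cytotoxicity. Gain or loss of signal was fitted relative to DMSO.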

[8] = read-out: Interferon-gamma inducible Protein 10 (IP10), CXCL10 (gene 3627); assay: BSK_KF3CT_IP10: BioMAP Diversity Plus: KF3CT Assay for Interferon-gamma inducible Protein 10 (IP10) Biomarker Activity (AID 2283068); details: primary human keratinocytes with fibroblasts; actives raise or lower the signal
Summary of the method: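 KF3CT co-culture (keratinocytes + foreskin fibroblasts), 24 h compound, IP-10 by ELISA; bidirectional fit vs DMSO baseline.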

[9] = BSK_KF3CT_SRB: Viability Assessment in the BioMAP Diversity Plus: KF3CT Assay (AID 2283069); details: primary human keratinocytes with fibroblasts;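 further: total protein by sulforhodamine B staining as a cytotoxicity measure; read 24 h after compound addition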
Summary of the method: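 SRB read-out at 560 nm (0.1% stain, TCA-fixed cells) gauges overt cytotoxicity in a human skin keratinocyte–fibroblast co-culture 24 h post-dosing. Signal change was fitted bidirectionally relative to DMSO control.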

[10] = read-out: Interleukin-1 alpha (IL1a), IL1A (gene 3552); assay: BSK_KF3CT_IL1a: BioMAP Diversity Plus: KF3CT Assay for Interleukin-1 alpha (IL1a) Biomarker Activity (AID 2283070); details: primary human keratinocytes with fibroblasts; actives raise or lower the signal
Summary of the method: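 Primary skin co-culture (keratinocytes, foreskin fibroblasts), 24 h exposure; ELISA for IL-1a; bidirectional curve fit vs DMSO.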

[11] = read-out: TIMP metallopeptidase inhibitor 2 (TIMP2), TIMP2 (gene 7077); assay: BSK_KF3CT_TIMP2: BioMAP Diversity Plus: KF3CT Assay for TIMP metallopeptidase inhibitor 2 (TIMP2) Biomarker Activity (AID 2283071); details: primary human keratinocytes with fibroblasts; actives raise or lower the signal
Summary of the method: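 Measurements come from ELISA detection of TIMP-2 at 24 hours in a dosed human keratinocyte and foreskin fibroblast co-culture. DMSO serves as negative control and baseline.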

[12] = read-out: Transforming growth factor beta 1 (TGFb1), TGFB1 (gene 7040); assay: BSK_KF3CT_TGFb1: BioMAP Diversity Plus: KF3CT Assay for Transforming growth factor beta 1 (TGFb1) Biomarker Activity (AID 2283072); details: primary human keratinocytes with fibroblasts; actives raise or lower the signal
Summary of the method: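 TGF-b1 ELISA on a 24 h dosed co-culture of human keratinocytes and foreskin fibroblasts; cytotoxicity tracked in parallel cultures by SRB staining.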

[13] = read-out: C-C motif chemokine 2 (Homo sapiens) (UniProt P13500); assay: BSK_KF3CT_MCP1: BioMAP Diversity Plus: KF3CT Assay for Monocyte Chemoattractant Protein 1 (MCP1/CCL2) Biomarker Activity (AID 2283073); details: primary human keratinocytes with fibroblasts; actives raise or lower the signal
Summary of the method: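 ELISA read-out of MCP-1, 24 h post-dose, in primary human skin keratinocytes co-cultured with fibroblasts. Parallel SRB staining monitors cytotoxicity; changes fitted both directions relative to DMSO.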

[14] = read-out: Matrix Metallopeptidase 9 (MMP9), MMP9 (gene 4318); assay: BSK_KF3CT_MMP9: BioMAP Diversity Plus: KF3CT Assay for Matrix Metallopeptidase 9 (MMP9) Biomarker Activity (AID 2283074); details: primary human keratinocytes with fibroblasts; actives raise or lower the signal;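 on AC50: MMP9 protein level quantified by ELISA in the co-culture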
Summary of the method: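 ELISA read-out of MMP-9 at 24 h post-dosing in a co-culture of human skin keratinocytes and foreskin fibroblasts. Gain or loss of signal was fitted in both directions against DMSO.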

[15] = read-out: urokinase plasminogen activator (uPA), PLAU (gene 5328); assay: BSK_KF3CT_uPA: BioMAP Diversity Plus: KF3CT Assay for urokinase plasminogen activator (uPA) Biomarker Activity (AID 2283075); details: primary human keratinocytes with fibroblasts; actives raise or lower the signal
Summary of the method: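 Skin co-culture (keratinocytes + foreskin fibroblasts), human primary; 24 h post-dose; uPA by ELISA; gain/loss fit vs DMSO baseline.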

[16] = read-out: CD40, CD40 (gene 958); assay: BSK_LPS_CD40: BioMAP Diversity Plus: LPS Assay for CD40 Biomarker Activity (AID 2283076); details: primary human HUVEC with PBMC; actives raise or lower the signal
Summary of the method: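 In the LPS system of human endothelial cells with peripheral blood mononuclear cells, CD40 levels were read by ELISA 24 h post-treatment. Signal changes in either direction were fitted against the DMSO baseline, with parallel SRB protein staining.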

[17] = read-out: E-selectin (Homo sapiens) (UniProt P16581); assay: BSK_LPS_Eselectin: BioMAP Diversity Plus: LPS Assay for Eselectin Biomarker Activity (AID 2283077); details: primary human HUVEC with PBMC; actives raise or lower the signal
Summary of the method: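 E-selectin ELISA on LPS-stimulated endothelial cell/PBMC co-cultures, read 24 h post-treatment; gains and losses fitted against DMSO. Parallel SRB staining (0.1% SRB after 10% TCA fixation, 560 nm) flags overt cytotoxicity.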

[18] = read-out: Interleukin-8 (IL8), CXCL8 (gene 3576); assay: BSK_LPS_IL8: BioMAP Diversity Plus: LPS Assay for Interleukin-8 (IL8) Biomarker Activity (AID 2283078); details: primary human HUVEC with PBMC; actives raise or lower the signal
Summary of the method: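 ELISA read-out of IL-8 after 24 h chemical treatment of LPS-activated endothelial/PBMC human primary co-cultures. Changes either up or down relative to DMSO; overt cytotoxicity checked by sulforhodamine B staining in parallel wells.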

[19] = BSK_LPS_SRB: Viability Assessment in the BioMAP Diversity Plus: LPS Assay (AID 2283079); details: primary human HUVEC with PBMC;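 further: total protein by sulforhodamine B absorbance as a cytotoxicity measure; measured one day after compound addition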
Summary of the method: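 SRB viability endpoint: cells fixed with 10% TCA, stained with 0.1% SRB, read at 560 nm, 24 h post-dose. HUVEC/PBMC co-culture; signal change in either direction scored relative to DMSO.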

[20] = read-out: Interleukin-1 alpha (IL1a), IL1A (gene 3552); assay: BSK_LPS_IL1a: BioMAP Diversity Plus: LPS Assay for Interleukin-1 alpha (IL1a) Biomarker Activity (AID 2283080); details: primary human HUVEC with PBMC; actives raise or lower the signal
Summary of the method: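 Readout is IL-1a level by ELISA, 24 h post-dose, fitted as gain or loss relative to DMSO. System: LPS-activated human primary co-culture of vascular endothelium and peripheral blood mononuclear cells, with parallel SRB total-protein cytotoxicity.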

Measured: AC50

Sequence of E-selectin (Homo sapiens) (P16581 whole entry, looked up): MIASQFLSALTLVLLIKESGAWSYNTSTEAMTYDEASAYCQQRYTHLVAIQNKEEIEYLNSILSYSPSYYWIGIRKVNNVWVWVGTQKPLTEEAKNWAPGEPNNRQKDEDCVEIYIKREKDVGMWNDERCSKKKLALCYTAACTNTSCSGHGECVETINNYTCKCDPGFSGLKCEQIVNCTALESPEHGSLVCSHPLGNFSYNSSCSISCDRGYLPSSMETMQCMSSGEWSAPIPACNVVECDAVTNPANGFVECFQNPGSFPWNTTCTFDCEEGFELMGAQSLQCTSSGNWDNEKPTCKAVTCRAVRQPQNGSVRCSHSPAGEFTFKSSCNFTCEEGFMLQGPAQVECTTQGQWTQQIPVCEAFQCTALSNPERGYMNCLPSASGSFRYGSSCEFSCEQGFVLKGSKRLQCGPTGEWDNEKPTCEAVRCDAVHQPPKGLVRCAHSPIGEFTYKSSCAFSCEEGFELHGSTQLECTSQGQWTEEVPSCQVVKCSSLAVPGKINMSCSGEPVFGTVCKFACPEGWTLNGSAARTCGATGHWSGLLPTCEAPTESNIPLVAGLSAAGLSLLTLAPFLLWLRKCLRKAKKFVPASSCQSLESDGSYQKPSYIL

COc1ccc(-c2ccccc2)cc1NNC(=O)OC(C)C
inactive: [1] | [2] | [3] | [4] | [5] | [6] | [7] | [8] | [9] | [10] | [11] | [12] | [13] | [14] | [15] | [16] | [17] | [18] | [19] | [20]

O=C(O)c1c(Cl)ccc2cc(Cl)cnc12
inactive: [1] | [2] | [3] | [4] | [6] | [7] | [8] | [9] | [10] | [11] | [12] | [13] | [14] | [15] | [16] | [17] | [18] | [19] | [20]

CO/N=C(/C1=NOCCO1)c1ccccc1Oc1ncnc(Oc2ccccc2Cl)c1F
inactive: [1] | [3] | [4] | [5] | [6] | [7] | [9] | [11] | [12] | [15] | [20]
active: [2] 8.26 µM | [8] 7.33 µM | [10] 20 µM | [13] 28.6 µM | [14] 30.6 µM | [16] 13 µM | [17] 15.2 µM | [18] 20 µM | [19] 11.4 µM
